Experimental data from the supplement of paper PMC12645437, “Orthogonal IMiD-Degron Pairs Induce Selective Protein Degradation in Cells” (ACS Chemical Biology, 2025).
The full ranking holds about 8,300 sequences; the median of “log2 fold change of degron read counts, EGFP-low vs EGFP+ sorted cells (limma voom), compound-induced degradation” is about -1.1, and the highest 2% start at about 3.2. The sample as a whole holds a higher share of the highest values than the screen did.

T1: CRBN, Q96SW2
T1 chain: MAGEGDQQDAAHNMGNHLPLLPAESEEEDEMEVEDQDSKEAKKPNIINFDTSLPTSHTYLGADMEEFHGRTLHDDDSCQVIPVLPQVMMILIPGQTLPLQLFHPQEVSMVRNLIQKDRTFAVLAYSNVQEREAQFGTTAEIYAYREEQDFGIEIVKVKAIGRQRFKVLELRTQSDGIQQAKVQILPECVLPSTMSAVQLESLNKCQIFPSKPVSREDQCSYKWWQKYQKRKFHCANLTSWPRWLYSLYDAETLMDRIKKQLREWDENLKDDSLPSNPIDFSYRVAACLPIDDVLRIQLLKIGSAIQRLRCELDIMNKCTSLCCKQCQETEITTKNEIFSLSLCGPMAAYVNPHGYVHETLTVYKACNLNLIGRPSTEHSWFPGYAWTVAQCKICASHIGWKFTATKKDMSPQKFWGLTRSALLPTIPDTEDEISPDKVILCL

B1: 46F_47S_49N_50I_52G_53A_54T_55F_67L_, Q9UKT9 (peptide)
chain: FSCNICGATFTQKGNLLRHIKL
B2: 46F_47R_49S_50V_52G_53H_54P_55F_67L_, Q9UKT9 (peptide)
chain: FRCSVCGHPFTQKGNLLRHIKL
B3: 46L_47D_49N_50Q_52G_53F_54V_55C_67L_, Q9UKT9 (peptide)
chain: LDCNQCGFVCTQKGNLLRHIKL
B4: 46F_47D_49N_50V_52G_53A_54S_55F_67L_, Q9UKT9 (peptide)
chain: FDCNVCGASFTQKGNLLRHIKL
B5: 46F_47D_49E_50I_52G_53R_54T_55F_67L_, Q9UKT9 (peptide)
chain: FDCEICGRTFTQKGNLLRHIKL
B6: 46F_47R_49E_50I_52G_53R_54S_55F_67L_, Q9UKT9 (peptide)
chain: FRCEICGRSFTQKGNLLRHIKL
B7: 46F_47E_49N_50I_52G_53A_54I_55F_67L_, Q9UKT9 (peptide)
chain: FECNICGAIFTQKGNLLRHIKL
B8: 46F_47H_49P_50V_52G_53A_54S_55F_67L_, Q9UKT9 (peptide)
chain: FHCPVCGASFTQKGNLLRHIKL
B9: 46F_47W_49D_50V_52G_53A_54S_55F_67L_, Q9UKT9 (peptide)
chain: FWCDVCGASFTQKGNLLRHIKL
B10: 46F_47C_49P_50V_52G_53A_54S_55F_67L_, Q9UKT9 (peptide)
chain: FCCPVCGASFTQKGNLLRHIKL
B11: 46F_47Y_49P_50V_52G_53A_54S_55F_67L_, Q9UKT9 (peptide)
chain: FYCPVCGASFTQKGNLLRHIKL
B12: 46F_47V_49D_50V_52G_53A_54S_55F_67L_, Q9UKT9 (peptide)
chain: FVCDVCGASFTQKGNLLRHIKL
B13: 46F_47I_49P_50V_52G_53A_54S_55F_67L_, Q9UKT9 (peptide)
chain: FICPVCGASFTQKGNLLRHIKL
B14: 46F_47L_49P_50V_52G_53A_54S_55F_67L_, Q9UKT9 (peptide)
chain: FLCPVCGASFTQKGNLLRHIKL
B15: 46F_47E_49D_50V_52G_53A_54S_55F_67L_, Q9UKT9 (peptide)
chain: FECDVCGASFTQKGNLLRHIKL
B16: 46F_47W_49P_50V_52G_53A_54S_55F_67L_, Q9UKT9 (peptide)
chain: FWCPVCGASFTQKGNLLRHIKL
B17: 46F_47T_49N_50Q_52G_53H_54I_55F_67L_, Q9UKT9 (peptide)
chain: FTCNQCGHIFTQKGNLLRHIKL
B18: 46L_47F_49N_50Q_52G_53F_54T_55C_67L_, Q9UKT9 (peptide)
chain: LFCNQCGFTCTQKGNLLRHIKL
B19: 46F_47A_49N_50I_52G_53A_54W_55F_67L_, Q9UKT9 (peptide)
chain: FACNICGAWFTQKGNLLRHIKL
B20: 46F_47E_49N_50Q_52G_53R_54S_55F_67L_, Q9UKT9 (peptide)
chain: FECNQCGRSFTQKGNLLRHIKL
B21: 46L_47M_49N_50Q_52G_53F_54P_55C_67L_, Q9UKT9 (peptide)
chain: LMCNQCGFPCTQKGNLLRHIKL
B22: 46F_47E_49E_50I_52G_53H_54S_55F_67L_, Q9UKT9 (peptide)
chain: FECEICGHSFTQKGNLLRHIKL
B23: 46F_47S_49D_50V_52G_53A_54V_55F_67L_, Q9UKT9 (peptide)
chain: FSCDVCGAVFTQKGNLLRHIKL
B24: 46F_47S_49P_50I_52G_53R_54V_55F_67L_, Q9UKT9 (peptide)
chain: FSCPICGRVFTQKGNLLRHIKL
B25: 46F_47M_49E_50I_52G_53H_54F_55F_67L_, Q9UKT9 (peptide)
chain: FMCEICGHFFTQKGNLLRHIKL
B26: 46F_47Q_49E_50I_52G_53A_54L_55F_67L_, Q9UKT9 (peptide)
chain: FQCEICGALFTQKGNLLRHIKL
B27: 46F_47D_49E_50I_52G_53A_54L_55F_67L_, Q9UKT9 (peptide)
chain: FDCEICGALFTQKGNLLRHIKL
B28: 46F_47A_49E_50I_52G_53A_54L_55F_67L_, Q9UKT9 (peptide)
chain: FACEICGALFTQKGNLLRHIKL
B29: 46F_47L_49E_50I_52G_53A_54L_55F_67L_, Q9UKT9 (peptide)
chain: FLCEICGALFTQKGNLLRHIKL
B30: 46F_47F_49E_50I_52G_53A_54L_55F_67L_, Q9UKT9 (peptide)
chain: FFCEICGALFTQKGNLLRHIKL
B31: 46F_47Y_49E_50I_52G_53A_54L_55F_67L_, Q9UKT9 (peptide)
chain: FYCEICGALFTQKGNLLRHIKL

Target: T1, CRBN, Q96SW2
Assay: log2 fold change of degron read counts, EGFP-low vs EGFP+ sorted cells (limma voom), compound-induced degradation; higher = more compound-induced degradation of the degron-EGFP fusion; degrons are variants of IKZF1/3 zinc finger 2; compound dose not given here
Settings: Jurkat, 18 h
Method: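 Pooled library of 8380 IKZF3 ZF2 degron mutants (positions 146-167 varied within the IKZF3 130-189 degron; only the varied core is printed, flanks not printed) fused to EGFP with IRES-mCherry, lentivirally expressed in Jurkat cells. mCherry+ cells were treated with one IMiD compound for 18 h (dose not stated) and FACS-sorted into EGFP-low and EGFP+ populations. Degron sequences were counted by NGS, and log2FC (EGFP-low vs EGFP+) was estimated by limma voom over 3 biological replicates.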

[1] = compound: compound 19 (5-tert-butyl-thalidomide)
[2] = compound: compound 22 (5-morpholino-thalidomide)
[3] = compound: compound 33 (diphenyl IMiD analogue)
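Further: pooled lentiviral library of zinc finger degron-EGFP fusions in mCherry-positive Jurkat cells, FACS-sorted after compound exposure, with degron abundance counted by next-generation sequencing.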

| Sequence | log2 fold change of degron read counts [1] | log2 fold change of degron read counts [2] | log2 fold change of degron read counts [3] | log2 fold change of degron read counts (compound: thalidomide) |
| --- | --- | --- | --- | --- |
| B1 | 0.862 | 1.72 | 1.81 | 0.773 |
| B2 | -1.61 | 0.0411 | -0.252 | -0.256 |
| B3 | -1.84 | -2.2 | -2.2 | -1.82 |
| B4 | -0.855 | -1.38 | -1.21 | -0.475 |
| B5 | -2.33 | -3.04 | -1.56 | -1.64 |
| B6 | -2.18 | -2.81 | -0.226 | -0.504 |
| B7 | -2.22 | -1.59 | 0.523 | 1.84 |
| B8 | 2.48 | 2.53 | 2.04 | 0.495 |
| B9 | 2.69 | 3.48 | 1.06 | -0.779 |
| B10 | 3.07 | 2.44 | 2.49 | 2.37 |
| B11 | 3.09 | 3.3 | 2.34 | 1.12 |
| B12 | -1.45 | 1.32 | 0.282 | 0.656 |
| B13 | -0.331 | 2.74 | 2.17 | 2.62 |
| B14 | 0.819 | -0.0304 | 1.62 | 1.37 |
| B15 | -0.176 | -2.77 | -0.519 | -0.688 |
| B16 | 3.31 | 3.48 | 2.42 | 1.35 |

| Sequence | log2 fold change of degron read counts [1] | log2 fold change of degron read counts [2] | log2 fold change of degron read counts [3] | log2 fold change of degron read counts (compound: thalidomide) |
| --- | --- | --- | --- | --- |
| B17 | -3.22 | -3.78 | -2.72 | -3.39 |
| B18 | -0.962 | -0.778 | -1.34 | -1.55 |
| B19 | -0.878 | -0.37 | -0.973 | -1.22 |
| B20 | -2.91 | -4.04 | -3.77 | -2.98 |
| B21 | -2.18 | -2.49 | -1.64 | -1.76 |
| B22 | -3.4 | -3.98 | -3.41 | -3.14 |
| B23 | -0.211 | -0.318 | 1.04 | -0.804 |
| B24 | -0.277 | -0.0789 | 1.53 | 0.556 |
| B25 | -3.03 | -3.09 | -2.32 | -3.02 |
| B26 | -1.22 | 1.46 | 1.74 | 3.53 |
| B27 | -0.733 | -1.67 | 0.189 | -0.124 |
| B28 | 2.71 | 0.321 | 0.174 | -0.494 |
| B29 | -0.92 | -1.27 | 0.77 | 1.46 |
| B30 | 3.18 | 2.91 | 1.74 | 0.646 |
| B31 | 3.29 | 3.38 | 2.38 | 0.365 |
